A selection: hits, their analogues and other compounds. The true share with any hit is near 1.5%.
Efflux pump inh = inhibitors of Candida efflux pumps in yeast, primary screen, S. cerevisiae, Nile Red, multiplex. S. cerevisiae Candida pump triplex. inhibition, % at 10 µM. 330,000 tested, 0.44% active;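 active = plate passing quality check with inhibition over a set limit, or well fluorescence over plate mean plus 4 SD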;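 note: Nile Red retained in pooled yeast measured as flow cytometry median fluorescence; 0% = buffer negative control and 100% = Enniatin B positive control; higher means more Nile Red kept so more efflux inhibition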
NALP1 yeast inh = NALP1 inflammasome inhibitors in reconstituted yeast, colorimetric, S. cerevisiae, triplicate retest; 280,000 tested, 0.61% active; S. cerevisiae NALP1/ASC/caspase-1 growth, X-gal OD620, 72 h; inhibition, % at 10 µM; in the data active = inhibition mostly above about 24%, no sharp cut-off; inactive = mostly below about 32%
PolyA inh = polyadenylation inhibitors in yeast reporter cells, primary screen, luminescence, S. cerevisiae; S. cerevisiae SKY197-pL101 polyadenylation reporter, beta-gal luminescence; efflux-impaired pdr1/pdr3 knockout yeast; score 100 = 6 SD above DMSO; activity score, % at 12 µM; 300,000 tested, 0.02% active; AID 1875, 2009;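 active = lowest replicate activity score at least 50, where 100 means six control SD above control mean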;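 note: yeast exposed to compound for 9 h at 30 °C; higher score means more reporter readthrough which indicates perturbed polyadenylation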
JMJD2C inh = inhibitors of GASC-1 histone demethylase, primary screen, biochemical, fluorescence, DELFIA europium; Lysine-specific demethylase 4C (Homo sapiens), Q9H3R0; GST-JMJD2C(1-420) H3K9me3 demethylation; inhibition, % at 2.35 µM; 330,000 tested, 0.069% active; AID 2099, 2009;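 active = more than half of a compound's replicate wells show inhibition beyond 50%, single wells judged on their own value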;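 note: signal counts dimethyl H3K9 product captured on neutravidin plate; 0% = median of DMSO wells and 100% = 0.3 times that DMSO median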
HDAC3 inhib = HDAC3 deacetylase inhibitors, primary screen, biochemical, fluorescence, cell-free homogeneous. recombinant HDAC3, fluorogenic peptide/trypsin coupled. inhibition, % at 8.3 µM. 320,000 tested, 0.15% active. AID 2718, 2010; in the data active = inhibition above about 26%, passing the limit was not always enough
Target sequence (O15379 whole entry, looked up): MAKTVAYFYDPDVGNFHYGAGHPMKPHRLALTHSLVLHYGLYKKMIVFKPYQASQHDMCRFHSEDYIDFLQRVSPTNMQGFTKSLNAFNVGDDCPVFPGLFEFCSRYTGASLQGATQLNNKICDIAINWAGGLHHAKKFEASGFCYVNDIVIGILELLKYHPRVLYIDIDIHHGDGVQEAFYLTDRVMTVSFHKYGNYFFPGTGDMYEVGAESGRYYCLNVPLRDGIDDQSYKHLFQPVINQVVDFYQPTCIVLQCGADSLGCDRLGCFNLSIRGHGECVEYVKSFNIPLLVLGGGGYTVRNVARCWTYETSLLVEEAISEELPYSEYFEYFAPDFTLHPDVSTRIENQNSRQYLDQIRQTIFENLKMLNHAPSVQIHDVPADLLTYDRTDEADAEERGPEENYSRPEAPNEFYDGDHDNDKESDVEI
NLRP3 yeast inh = NALP3 inflammasome inhibitors in reconstituted yeast, primary screen, luminescence, uHTS | inhibition, % at 10 µM | Yeast reconstituted NLRP3/ASC/caspase-1, beta-gal luminescence, 24 h | 330,000 tested, 0.39% active;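 active = inhibition of 50% or more; inactive = inhibition below 50%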;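 note: plate controls were induced DMSO wells for no effect and uninduced yeast grown without galactose for full effect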
Yeast cmpd fluor = flagged as fluorescent in efflux inhibitor counter-screen. shares compounds with Efflux pump inh. S. cerevisiae AD/pABC3, compound fluorescence, flow cytometry. fluorescence ratio to DMSO, % at 10 µM. 1,700 tested, 4% active. AID 588517;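 active = fluorescence ratio to DMSO above its plate's cutoff, the plate mean ratio plus 5 SD, cut at about 210% in these data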;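 note: unstained yeast with no Nile Red so the signal is compound autofluorescence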
Mdr1 pump inh = inhibitors of Candida albicans Mdr1 efflux, confirmation, flow cytometry, singleplex, Cherry Pick1 set; AID 588518, 2011; inhibition, % at 10 µM; shares compounds with Efflux pump inh; 1,700 tested, 1% active; S. cerevisiae AD/CaMDR1, Nile Red efflux; in the data active = inhibition above about 26%;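 note: 0% = DMSO vehicle and 100% = reference inhibitor; higher means more Nile Red retained so more efflux inhibition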
Cdr2 pump inh = inhibitors of Candida albicans Cdr2 efflux pump, confirmation, S. cerevisiae AD/CaCDR2, flow cytometry, cherry pick 1, singleplex; 1,700 tested, 4% active; Nile Red retention ratio vs DMSO, % at 10 µM; Nile Red retention; shares compounds with Efflux pump inh; in the data active = Nile Red retention ratio vs DMSO above about 190%;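 note: higher ratio means more blocking of Cdr2 efflux of the dye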
CaCdr1 efflux inh = inhibitors of Candida albicans Cdr1 efflux pump, confirmation, S. cerevisiae AD/CaCDR1, flow cytometry, cherry pick 1, singleplex; shares compounds with Efflux pump inh; Nile Red efflux; inhibition, % at 10 µM; 1,700 tested, 1% active; AID 588522, 2011;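 active = inhibition above the screen-wide mean plus twice its standard deviation, cut at about 32% in these data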
The depositor's hits bear a star; ? = inconclusive; nt = not tested or not shown.

SMILES	Efflux pump inh	NALP1 yeast inh	PolyA inh	JMJD2C inh	HDAC3 inhib	NLRP3 yeast inh	Yeast cmpd fluor	Mdr1 pump inh	Cdr2 pump inh	CaCdr1 efflux inh
COc1cccc(-c2sc3ccc(OC)cc3c2-c2ccc(O)cc2)c1	0.3	nt	nt	13.1	1.9	16.9	nt	nt	nt	nt
CCCCn1c(N)c(N(CCOC)C(=O)c2ccc3c(c2)OCCO3)c(=O)[nH]c1=O	0.0	nt	-3.0	-4.6	-3.3	3.8	nt	nt	nt	nt
COc1cccc(NCc2cc(=O)oc3cc(C)c(C(C)C)cc23)c1	0.0	7.7	-0.9	-6.6	3.1	-3.3	nt	nt	nt	nt
Cc1nc(N)c(C#N)c(-c2ccccc2)c1C	-0.1	7.1	12.0	8.1	0.6	18.4	nt	nt	nt	nt
O=C1CCN(Cc2ccc(Cl)cc2)N1	2.1*	18.0	?	-17.6	-12.0	17.4	98.3	-0.1	90.1	0.0
O=C(O)C1CC=CCC1C(=O)Nc1ccc(N2CCN(Cc3ccccc3)CC2)cc1 (centres undefined)	11.1*	12.2	23.8	-6.8	0.5	-9.5	91.9	0.1	95.4	-0.3
Cc1ccc(S(=O)(=O)Nc2cc(C(C(=O)OC(C)C)C(=O)C(F)(F)F)c(O)c3ccccc23)c(C)c1 (centres undefined)	12.6*	36.5	-9.5	7.1	2.9	-10.6	88.0	0.0	96.3	0.0
Cc1ccc(S(=O)(=O)c2ccc(Cl)cc2)cc1S(N)(=O)=O	-0.3	-33.0	-4.8	5.8	-2.6	25.8	nt	nt	nt	nt
CC1Cc2ccccc2N1CC(=O)Nc1ccc2c(c1)OCO2 (centres undefined)	12.1*	-0.8	-6.1	-21.4	-6.4	35.5	133.6	1.1	103.9	0.5
Cc1ccc(S(=O)(=O)c2nc(-c3ccccc3)oc2NCCCN2CCOCC2)cc1	nt	-4.0	17.1	-2.0	nt	nt	nt	nt	nt	nt
COc1cc(OC)cc(-c2sc3ccc(OC)cc3c2-c2ccc(OCCN3CCOCC3)cc2)c1	159.9*	nt	nt	nt	nt	nt	99.8	94.9*	101.8	128.1*
CCCCCCCOC(=O)C[N+](C)(C)CCOC1CC2CCC1(C)C2(C)C (centres undefined)	nt	34.1	15.2	-6.8	nt	nt	nt	nt	nt	nt
CC1=C(C)C(c2ccccc2)NC(=S)N1 (centres undefined)	5.5*	-33.8	-12.2	2.5	8.1	8.9	103.4	-0.1	104.2	0.1
Cc1cccc(C)c1NC(=O)CN(C)C(=O)c1cccc(NS(=O)(=O)c2ccccc2)c1	0.1	nt	0.4	9.2	2.4	17.8	nt	nt	nt	nt
COCCCNC(=O)c1ccc(S(=O)(=O)c2ccc(Cl)cc2)c(NC(C)=O)c1	-0.1	13.0	-2.9	-2.6	0.7	13.9	nt	nt	nt	nt
COc1ccc(/C(N)=N/OC(=O)Cc2cccs2)cc1OC	6.7*	7.3	-4.0	2.2	7.7	14.0	98.6	-0.2	86.7	-0.2
O=C(N/N=C/c1coc2ccccc2c1=O)c1cn(-c2ccccc2)nc1-c1ccc(F)cc1	0.0	4.4	-6.0	-14.6	3.8	-3.3	nt	nt	nt	nt
CCOC(=O)N1CCC(NC(=O)CN2C(=O)CCSc3ccccc32)CC1	0.0	nt	10.5	-7.3	-2.0	1.1	99.7	-0.1	90.1	-0.1
O=C(Cc1cccc(C(F)(F)F)c1)OCN1C(=O)c2ccccc2C1=O	1.3*	2.8	4.2	-14.7	-2.6	13.6	101.4	-0.3	103.9	-0.1
COc1ccc(-c2nc(C(N)=O)c3[nH]c(=O)n(-c4ccccc4OC)c3n2)c(OC)c1	-0.1	-17.4	-10.0	25.4	2.3	-4.1	98.9	-0.4	92.0	0.0
CC(Oc1ccc(Br)cc1)C(=O)Nc1nnc(C2CC2)s1 (centres undefined)	-0.1	nt	?	-6.1	-0.6	17.8	99.0	-0.1	109.4	0.1
Cc1cccc(-c2nc(S(=O)(=O)c3ccc(F)cc3)c(NCCCN3CCOCC3)o2)c1	7.4*	10.1	-3.1	-2.4	8.6	22.1	93.7	-0.2	90.9	-0.1
Cc1cccc(/C=N/NC(=O)c2ccncc2)n1	-0.1	-2.1	-13.0	-5.5	1.7	12.3	nt	nt	nt	nt
CC1CCCCC1NC(=O)COC(=O)c1ccc2c(c1)NC(=O)CS2 (centres undefined)	0.1	nt	nt	nt	-1.8	15.0	nt	nt	nt	nt
COC(=O)C1=C(C)OC(N)=C(C#N)C1c1c(C)nn(C)c1C (centres undefined)	6.5*	34.2	17.5	2.1	-1.9	6.3	96.2	0.0	107.2	-0.1
SMILES	Efflux pump inh	NALP1 yeast inh	PolyA inh	JMJD2C inh	HDAC3 inhib	NLRP3 yeast inh	Yeast cmpd fluor	Mdr1 pump inh	Cdr2 pump inh	CaCdr1 efflux inh
CC(C)c1ccc(C(=O)NC(=S)Nc2ccc3[nH]c(=O)[nH]c3c2)cc1	0.1	-7.0	8.0	-0.4	-4.1	13.3	107.9	-0.5	112.3	0.1
O=C1N(CCCl)c2ccc(Br)cc2C12OCCO2	0.1	29.4	-6.3	-0.1	-2.3	-1.9	nt	nt	nt	nt
Cc1cccn2c(=O)c3cc(C(=O)N4CCCCC4)sc3nc12	0.1	-28.4	-20.0	-4.9	-20.6	30.5	nt	nt	nt	nt
Cc1ccc(NC(=O)CN(C)S(=O)(=O)c2cccc3cccnc23)cc1	0.3	-17.3	-13.9	-6.2	-0.3	7.5	nt	nt	nt	nt
O=Cc1cn(CC(=O)Nc2ccc3c(c2)OCO3)c2ccccc12	1.1*	-7.7	-7.5	3.8	-2.2	8.5	104.0	-0.1	109.4	0.1
CN1C(=O)/C(=C/c2ccc(C(F)(F)F)cc2)Sc2ccc(C(=O)N3CCN(c4ccccn4)CC3)cc21	0.7*	10.8	5.9	3.0	13.0	23.9	100.4	0.1	112.3	0.1
N#CCCN1CCN(C(=S)c2ccc(-c3ccc(Cl)c(Cl)c3)o2)CC1	1.0*	-11.9	-4.7	-31.3	-2.7	-3.5	104.5	-0.1	89.9	0.1
